Among the data in PubChem BioAssay (NCATS) are Potency, activity, negative = inhibition and redox activity (% of DA3003) values, retold here.

Values without a mark were called inactive. Records with an inconclusive call do not appear. The source made the active and inactive calls. The call rests on the fitted dose curve; in most records, active means well fitted curve in the direction sought with a large enough effect; inconclusive means small, poorly fitted or top-dose-only effect, or another doubt; inactive means no such curve, though single readings can be large; an effect the other way counts as inactive or inconclusive.

Assay [1] deals with Nanoluciferase (engineered Oplophorus gracilirostris luciferase). As to the kind of experiment: Primary Nanoluciferase (NLuc) qHTS assay for identification of artifact compounds. (AID 1845222).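 Further: NLuc secreted into diluted conditioned medium of S16 cells; series mostly up to about 54 µM; 0% = DMSO and -100% = no enzyme.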 The method, boiled down: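 Concentration-response data were obtained by luminescence after 5 min with Nano-Glo substrate at 1:100. The enzyme was diluted S16 NLuc-expressing cell medium, preincubated with compound for 15 min at RT. Curves were fitted with a 4-parameter Hill model.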

Assay [2] is described as follows: Primary redox qHTS assay for identification of artifact compounds. (AID 1845223).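 Further: 0% = DMSO and 100% = reference compound.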 The method in brief:
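Amplex Red (25 uM) and HRP (250 mU/mL) in HBSS, with compounds for 15 min, then 250 uM DTT for 30 min, room temperature, dark. Fluorescence 525/598 nm read; normalized to DMSO and 10 uM DA3003; Hill fit.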
(In general: Quantitative high-throughput screening tests each substance at several concentrations.)

In the case of `C=C(C)C(O)COc1ccc(CC(=O)O)cc1` (centres undefined), the Potency entry in assay [1] and in assay [2] was “inactive” in each case.
For `CC[C@H](C)[C@H](NC(=O)[C@H](Cc1ccc(O)cc1)NC(=O)[C@@H](N)C(C)C)C(=O)N[C@@H](Cc1cnc[nH]1)C(=O)N1CCC[C@H]1C(=O)N[C@@H](Cc1ccccc1)C(=O)O`, the activity, negative = inhibition in assay [1] was 2.76% [at 6.45 µM]. Moreover, the redox activity (% of DA3003) in assay [2] was -2.99% [at 6.41 µM].
Take `COC(=O)C(CC1(OC(=O)C(C)C)c2ccccc2N2C(=O)C(C)(C)N(O)C21)n1cnc2ccccc2c1=O` (centres undefined): the Potency result in assay [1] and in assay [2] was “inactive” each time.
In the case of `CC(=O)c1[nH]cc(CCC(=O)O)c1CC(=O)O`, the Potency result in assay [1] and in assay [2] was “inactive” throughout.
`CC(C)(CC(=O)N1CCCC1)NCC(=O)N1C[C@@H](F)C[C@H]1C#N`: the Potency result in assay [1] and in assay [2] was “inactive” each time.
Take `CC(=O)OC(C)(C)/C=C/C(=O)[C@](C)(O)C1[C@H](O)C[C@@]2(C)[C@@H]3CC=C4[C@@H](C[C@H](O[C@@H]5O[C@H](CO)[C@@H](O)[C@H](O)[C@H]5O)C(=O)C4(C)C)[C@]3(C)C(=O)C[C@]12C` (some centres undefined): the Potency result in assay [1] and in assay [2] was “inactive” in each case.
With `C=C[C@H]1[C@H](O[C@@H]2O[C@H](CO)[C@@H](O)[C@H](O)[C@H]2O)OC=C2C(=O)N3Cc4c([nH]c5ccccc5c4=O)[C@@H]3C[C@H]21`, the Potency entry in assay [1] and in assay [2] was “inactive” each time.
As for `Cc1ccc(C)c(S(=O)(=O)n2cnc3ccccc32)c1`, the Potency entry in assay [1] and in assay [2] was “inactive” each time.
In the case of `CC1=C2C(=O)C=C(CO[C@@H]3O[C@H](CO)[C@@H](O)[C@H](O)[C@H]3O)[C@@H]2[C@H]2OC(=O)[C@H](C)[C@@H]2[C@@H](O)C1`, the Potency result in assay [1] and in assay [2] was “inactive” in each case.
Turning to `CC(/C=C/C=C(\C)C(=O)O[C@@H]1O[C@H](CO[C@@H]2O[C@H](CO)[C@@H](O)[C@H](O)[C@H]2O)[C@@H](O)[C@H](O)[C@H]1O)=C\C=C\C=C(C)\C=C\C=C(/C)C(=O)O[C@@H]1C[C@](O)(C(=O)O)C[C@@H](O)[C@H]1OC(=O)/C=C/c1ccc(O)c(O)c1`, in assay [1], the activity, negative = inhibition was -29.7% [at 11.6 µM]. In assay [2], the redox activity (% of DA3003) was -7.98% [at 11.5 µM].
For `COc1c2cc(c(O[C@@H]3O[C@H](CO)[C@@H](O)[C@H](O)[C@H]3O)c1OC)CCCCC(O)CCc1ccc(O)c-2c1` (some centres undefined), the Potency result in assay [1] and in assay [2] was “inactive” each time.
Take `C[C@@H]1C(=O)O[C@H](C)[C@H]1C[C@@H](O)[C@](C)(O)[C@H]1CC[C@@]2(O)C3=CC(=O)[C@@H]4C[C@@H](O)[C@@H](O)C[C@]4(C)C3CC[C@]12C` (some centres undefined): the Potency result in assay [1] and in assay [2] was “inactive” throughout.
Take `COc1cc(C(=O)OC[C@H]2O[C@@H](OC(C)(C)C(=O)O)[C@H](O)[C@@H](O)[C@@H]2O)cc(OC)c1O`: the Potency result in assay [1] and in assay [2] was “inactive” each time.
In the case of `C=C1CC/C=C(/CO)C(=O)C[C@@H]2[C@@H]1C[C@@]2(C)COC(C)=O`, the Potency result in assay [1] and in assay [2] was “inactive” each time.
For `CC1=C(CC/C(C)=C/C(=O)O)[C@@]2(C)CCCC(C)(C)C2CC1=O` (some centres undefined), the Potency result in assay [1] and in assay [2] was “inactive” throughout.
With `CCCC/C=C\CCCCCc1cc(=O)c2ccccc2n1C`, the Potency entry in assay [1] and in assay [2] was “inactive” throughout.
Take `C[C@@H]1O[C@@H](O[C@H]2[C@H](OC(=O)[C@]34CCC(C)(C)C[C@H]3C3=CCC5[C@@]6(C)C[C@@H](O)[C@@H](O)[C@@](C)(CO)C6[C@H](O)C[C@@]5(C)[C@]3(C)CC4)OC[C@H](O)[C@@H]2O)[C@H](O)[C@H](O)[C@H]1O[C@@H]1OC[C@@H](O)[C@H](O[C@H]2O[C@H](C)[C@@H](O)[C@H](O)[C@@H]2O)[C@H]1O` (some centres undefined): the activity, negative = inhibition in assay [1] is 4.47% [at 11.6 µM]. Moreover, the redox activity (% of DA3003) in assay [2] is 18.5% [at 11.5 µM].
On to `CC(O)C1NC(=O)C2CCCN2C1=O` (centres undefined), for which the Potency result in assay [1] and in assay [2] was “inactive” in each case.
For `N#CN1CCC[C@@H](n2nc(-c3ccc(Oc4ccc(F)cc4F)cc3)c(C(N)=O)c2N)C1`, the Potency result in assay [1] and in assay [2] was “inactive” in each case.
As to `COCCCc1sc(-c2ccccc2)nc1C(=O)Nc1ccccc1-c1nc2cc(CN3CCCC3)cnc2s1`, the Potency entry in assay [1] and in assay [2] was “inactive” each time.
Turning to `CCC[C@H](N[C@@H](C)C(=O)N1[C@H](C(=O)O)C[C@@H]2CCCC[C@@H]21)C(=O)O`, the Potency entry in assay [1] and in assay [2] was “inactive” in each case.
For `O=C(C[C@@H]1C(C(=O)O)=CO[C@@H](O[C@@H]2O[C@H](CO)[C@@H](O)[C@H](O)[C@H]2O)/C1=C\CO)OCCc1ccc(O)c(O)c1`, the Potency result in assay [1] and in assay [2] was “inactive” each time.
For `Cc1ccc2[nH]c(=O)c(C3=NN(C(=O)CCC(=O)O)C(c4ccc(Br)cc4)C3)c(-c3ccccc3)c2c1` (centres undefined), the Potency entry in assay [1] and in assay [2] was “inactive” throughout.
Turning to `Cc1cccc(NC(=O)CN2CCC(c3ccccn3)CC2)c1`, the Potency result in assay [1] and in assay [2] was “inactive” each time.
With `CC(=O)O[C@@H]1[C@H](O[C@@H]2O[C@H](CO)[C@@H](O)[C@H](O)[C@H]2O)[C@@H](O[C@@H]2O[C@@H](C)[C@H](O)[C@@H](O[C@@H]3O[C@H](CO)[C@@H](O)[C@H](O)[C@H]3O)[C@H]2O)[C@H](OC(=O)[C@]23CCC(C)(C)C[C@H]2C2=CCC4[C@@]5(C)C[C@H](O)[C@H](O[C@@H]6O[C@H](C(=O)O)[C@@H](O)[C@H](O)[C@H]6O)[C@@](C)(C(=O)O)C5CC[C@@]4(C)[C@]2(C)CC3)O[C@@H]1C` (some centres undefined), the activity, negative = inhibition in assay [1] was 4.94% [at 11.6 µM]. The redox activity (% of DA3003) in assay [2] was -2.45% [at 11.5 µM].
As to `COCC1OC(n2cnc3c(=O)[nH]cnc32)C(O)C1O` (centres undefined), the Potency result in assay [1] and in assay [2] was “inactive” in each case.
As to `CC(C)CC(=O)NCCn1cc(C(=O)O)c(=O)cc1C(O)c1ccccc1` (centres undefined), the Potency result in assay [1] and in assay [2] was “inactive” in each case.
